Source: PubChem
CYP2C19 act: human CYP2C19 activators, primary screen, biochemical, luminescence; activation factor at 5 µM; recombinant CYP2C19, luciferin-H EGE luminescence; hits give high values; 0 = fully inhibited enzyme, 1 = untreated enzyme; 96,000 tested, under 10 active; AID 1025, 2008;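 active = activation factor of at least 2 at 5 µM in the primary screen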
CYP2C9 inhib: blockers of cytochrome P450 2C9 activity – biochemical, luminescence, ADME assay, primary screen; actives 20% (n = 96,000); AID 777, 2007; P11712; CYP2C9 Supersomes, luciferin-H conversion; inhibition, % at 5 µM;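 active = blocking of liver enzyme CYP2C9 beyond about 50% at 5 µM, limit read from the data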
CYP2C9 activ: human CYP2C9 activators, primary screen, biochemical, luminescence. Cytochrome P450 2C9 (Homo sapiens), P11712. AID 1024, 2008. recombinant CYP2C9, luciferin-H conversion; hits give high values; factor 1 = untreated enzyme, 0 = blocked. activation factor at 5 µM. actives 1.4% (n = 96,000);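 active = activation factor of 2 or more for CYP2C9 at a 5 µM dose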
PLAP act: PLAP enzyme activators, biochemical, luminescence, HTS; purified PLAP enzyme, luminescent substrate read-out; hits give high values; activation fold at 20 µM; actives 1.2% (n = 96,000); in the data active = activation fold above about 2
CYP2C19 inh: blockers of cytochrome P450 2C19 activity – biochemical, luminescence, ADME assay, primary screen. CYP2C19 Supersomes, luciferin-H EGE luminescence, 30 min. inhibition, % at 5 µM. actives 21% (n = 96,000). AID 778, 2007;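 active = CYP2C19 inhibition above a set limit at 5 µM in the primary screen, cut at about 50% in these data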
A number is an active result. Most compounds without a hit are left out; they make up all but 31% or so of the library.

For CCCS(=O)(=O)C(=C1NCCO1)S(=O)(=O)CCC the results were CYP2C19 act inactive, CYP2C9 inhib inactive, CYP2C9 activ inactive, PLAP act inactive and CYP2C19 inh inactive.
CSc1nnc(-c2sc3cc(C(F)(F)F)cnc3c2-c2ccccc2)n1C was read as CYP2C19 act inactive, CYP2C9 inhib 71, CYP2C9 activ inactive, PLAP act 2 and CYP2C19 inh inactive.
CC(C)CC(=O)NC(=S)Nc1nc(-c2cccc3ccccc23)cs1 was read as CYP2C19 act inactive, CYP2C9 inhib 57.2, CYP2C9 activ inactive, PLAP act inactive and CYP2C19 inh inactive.
`O=C(COc1ccccc1)Nc1nc(-c2ccc(S(=O)(=O)N3CCOCC3)cc2)cs1` gave CYP2C19 act inactive, CYP2C9 inhib 77.6, CYP2C9 activ inactive, PLAP act inactive and CYP2C19 inh inactive.
O=C(O/N=C/C1=C(Cl)c2ccccc2CC1)c1ccc(F)cc1 was read as CYP2C19 act inactive, CYP2C9 inhib inactive, CYP2C9 activ inactive, PLAP act inactive and CYP2C19 inh inactive.
Screening Cc1ccc(O)c(NC(=O)c2cc3nc4c(c(C(F)(F)F)n3n2)CCc2ccccc2-4)c1 returned CYP2C19 act inactive, CYP2C9 inhib inactive, CYP2C9 activ inactive, PLAP act inactive and CYP2C19 inh inactive.
For O=C(NC1CCCC1)C1CCCN(S(=O)(=O)c2cnc[nH]2)C1 (stereo not given) the results were CYP2C19 act inactive, CYP2C9 inhib inactive, CYP2C9 activ inactive, PLAP act inactive and CYP2C19 inh inactive.
For Cn1c(NCc2cccc(Br)c2)nc2ccccc21 the results were CYP2C19 act inactive, CYP2C9 inhib inactive, CYP2C9 activ inactive, PLAP act inactive and CYP2C19 inh 54.
`CN(C)c1cccc2c(S(=O)(=O)Nc3ccccn3)cccc12` gave CYP2C19 act inactive, CYP2C9 inhib inactive, CYP2C9 activ inactive, PLAP act inactive and CYP2C19 inh 92.4.
Screening Brc1cccc(-c2nnc3sc(CN4CCCCC4)cn23)c1 returned CYP2C19 act inactive, CYP2C9 inhib 50, CYP2C9 activ inactive, PLAP act inactive and CYP2C19 inh inactive.
For COc1ccc(C(C(=O)NC2CCCCC2)N(C(=O)c2sc(C)nc2C)c2ccc(C(C)=O)cc2)cc1 (stereo not given) the results were CYP2C19 act inactive, CYP2C9 inhib inactive, CYP2C9 activ inactive, PLAP act inactive and CYP2C19 inh inactive.
O=C1C2ON(c3ccccc3)C(c3cccnc3)C2C(=O)N1c1ccccc1 (stereo not given) was read as CYP2C19 act inactive, CYP2C9 inhib inactive, CYP2C9 activ inactive, PLAP act inactive and CYP2C19 inh inactive.
Screening CCn1c(SCC(=O)Nc2nc3ccc(C)cc3s2)nc2c(c1=O)SC(C)C2 (stereo not given) returned CYP2C19 act inactive, CYP2C9 inhib 77.3, CYP2C9 activ inactive, PLAP act inactive and CYP2C19 inh 69.4.
For C=CCSc1nccc(-c2cc(Cl)sc2Cl)n1 the results were CYP2C19 act inactive, CYP2C9 inhib 71.6, CYP2C9 activ inactive, PLAP act inactive and CYP2C19 inh 80.5.
Screening CC(C)OCCCNC(=O)c1cccs1 returned CYP2C19 act inactive, CYP2C9 inhib inactive, CYP2C9 activ inactive, PLAP act inactive and CYP2C19 inh inactive.
CC1(c2ccc3c(c2)OCO3)NC(=O)N(CC(=O)Nc2ccc(N3CCOCC3)cc2)C1=O (stereo not given) was read as CYP2C19 act inactive, CYP2C9 inhib 59, CYP2C9 activ inactive, PLAP act inactive and CYP2C19 inh inactive.
`Cc1cccc(Nc2nc(-c3ccc4c(c3)OCCO4)cs2)c1` gave CYP2C19 act inactive, CYP2C9 inhib 86, CYP2C9 activ inactive, PLAP act inactive and CYP2C19 inh inactive.
For Cc1cc(N2CCOCC2)nc2ccc(NC(=O)CCC(=O)N3CCCC(C)C3)cc12 (stereo not given) the results were CYP2C19 act inactive, CYP2C9 inhib inactive, CYP2C9 activ inactive, PLAP act inactive and CYP2C19 inh inactive.
For c1ccc(-c2nnc(SCCC3OCCCO3)o2)cc1 the results were CYP2C19 act inactive, CYP2C9 inhib inactive, CYP2C9 activ inactive, PLAP act inactive and CYP2C19 inh inactive.
Screening COc1ccc(S(=O)(=O)N2CCCC(C(=O)NCc3ccccn3)C2)cc1 (stereo not given) returned CYP2C19 act inactive, CYP2C9 inhib inactive, CYP2C9 activ 2.4, PLAP act inactive and CYP2C19 inh inactive.
COc1ccc(-n2nnnc2Sc2ccc(S(=O)(=O)N3CCOCC3)cn2)cc1 was read as CYP2C19 act inactive, CYP2C9 inhib inactive, CYP2C9 activ inactive, PLAP act inactive and CYP2C19 inh inactive.
